{
  "source": "PubChem BioAssay",
  "note": "Inconclusive results are not listed. The source made the active and inactive calls. No stated cut-off is given here; in the data, active means fluorescence slope change above about 50%; inconclusive means mostly about 31% to 49%; inactive means weaker than that.",
  "data": [
    {"target": "ATP-dependent translocase ABCB1 (Homo sapiens) (UniProt P08183)", "sequence (P08183 whole entry, looked up)": "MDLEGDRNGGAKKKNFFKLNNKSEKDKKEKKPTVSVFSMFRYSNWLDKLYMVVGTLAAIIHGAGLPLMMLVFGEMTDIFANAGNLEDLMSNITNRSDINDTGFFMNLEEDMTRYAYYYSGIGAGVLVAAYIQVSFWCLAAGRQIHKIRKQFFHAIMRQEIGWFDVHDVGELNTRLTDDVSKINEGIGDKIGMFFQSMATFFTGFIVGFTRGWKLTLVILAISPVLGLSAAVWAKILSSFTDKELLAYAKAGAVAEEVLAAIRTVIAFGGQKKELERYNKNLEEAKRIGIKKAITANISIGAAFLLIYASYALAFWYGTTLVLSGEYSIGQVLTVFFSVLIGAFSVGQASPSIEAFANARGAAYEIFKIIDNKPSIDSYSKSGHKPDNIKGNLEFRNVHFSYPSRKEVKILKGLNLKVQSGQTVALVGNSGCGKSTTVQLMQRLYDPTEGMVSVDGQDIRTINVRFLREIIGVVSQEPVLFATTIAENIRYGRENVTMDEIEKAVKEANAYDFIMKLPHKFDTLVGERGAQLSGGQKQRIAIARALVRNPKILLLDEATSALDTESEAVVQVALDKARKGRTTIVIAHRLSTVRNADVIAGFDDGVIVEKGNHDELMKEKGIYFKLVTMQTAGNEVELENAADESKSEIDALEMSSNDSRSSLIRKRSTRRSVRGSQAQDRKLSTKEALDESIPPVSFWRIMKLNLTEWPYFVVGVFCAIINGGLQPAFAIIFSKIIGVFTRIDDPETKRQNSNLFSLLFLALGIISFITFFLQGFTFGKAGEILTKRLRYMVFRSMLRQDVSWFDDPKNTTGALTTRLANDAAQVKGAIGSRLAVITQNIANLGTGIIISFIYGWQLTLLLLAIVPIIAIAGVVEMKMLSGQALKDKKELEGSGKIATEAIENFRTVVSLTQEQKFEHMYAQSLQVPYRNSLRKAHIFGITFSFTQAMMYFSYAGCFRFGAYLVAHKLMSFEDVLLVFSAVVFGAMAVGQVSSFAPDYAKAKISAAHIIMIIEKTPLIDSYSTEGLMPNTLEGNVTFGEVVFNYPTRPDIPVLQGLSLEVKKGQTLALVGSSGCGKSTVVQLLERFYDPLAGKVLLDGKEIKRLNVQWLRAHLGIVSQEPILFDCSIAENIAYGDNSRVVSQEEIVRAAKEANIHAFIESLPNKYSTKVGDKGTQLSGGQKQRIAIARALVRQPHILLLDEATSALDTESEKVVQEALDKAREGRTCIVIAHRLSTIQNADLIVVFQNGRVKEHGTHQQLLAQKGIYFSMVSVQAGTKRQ", "assay": "P-glycoprotein substrate transport blockade – cell-based (AID 377)", "conditions": "MDR1-expressing cells, fluorescent substrate accumulation slope; active compounds read high; concentration not given here", "values": [
      {"smiles": "C[C@H]1O[C@@H](O[C@H]2[C@@H](O)C[C@H](O[C@H]3[C@@H](O)C[C@H](O[C@H]4CC[C@@]5(C)[C@H](CC[C@@H]6[C@@H]5C[C@@H](O)[C@]5(C)[C@@H](C7=CC(=O)OC7)CC[C@]65O)C4)O[C@@H]3C)O[C@@H]2C)C[C@H](O)[C@@H]1O", "fluorescence slope change": "24.1% (inactive)"},
      {"smiles": "C[C@H]1C[C@H]2[C@@H]3CCC4=CC(=O)C=C[C@]4(C)[C@@]3(F)[C@@H](O)C[C@]2(C)[C@@]1(O)C(=O)CO", "fluorescence slope change": "18% (inactive)"},
      {"smiles": "CC(C)C[C@H]1C(=O)N2CCC[C@H]2[C@]2(O)O[C@](NC(=O)[C@@H]3C=C4c5cccc6[nH]c(Br)c(c56)C[C@H]4N(C)C3)(C(C)C)C(=O)N12", "fluorescence slope change": "115% (active)"},
      {"smiles": "CC(=O)[C@H]1CC[C@H]2[C@@H]3CCC4=CC(=O)CC[C@]4(C)[C@H]3CC[C@]12C", "fluorescence slope change": "82.5% (active)"}
    ]}
  ]
}
